Source: PubChem BioAssay (NCI)
Several values for one entry are separate records, joined by “and”; a condition that tells them apart may be missing. Equal entries are not always repeated. About 83,000 compounds went through this panel and 20% of them were active in at least one assay; those are over-represented in the sample as a whole.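 Single-dose data. Exposure time 48 hours. Values below 10 considered active.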 Values without a mark were called inactive. Activity calls are given as the source filed them.

Tested on: HL-60(TB) leukemia
Assay: NCI-60 one-dose screen, 48 h (100 = growth as untreated, 0 = no growth, -100 = all killed)
Settings: 10 µM unless noted

| Compound | growth |
| --- | --- |
| Cc1nn(-c2ccccc2)c2nc(C)n(CC(=O)N/N=C/c3cccc([N+](=O)[O-])c3)c(=O)c12 | 99% |
| COc1ccc2c(c1)c(-c1cc3nc(-c4cn(C)c5ncccc45)cc(N)n3n1)cn2C | -66.3% (active) |
| COc1ccc(/C=C/c2nc3ccccc3nc2Nc2cccc(C)c2)cc1 | 92.8% |
| CC(=O)Nc1ccc(-c2cn(-c3cccc(C(=O)Nc4cc(C(F)(F)F)cc(C(F)(F)F)c4)c3)nn2)cn1 | -60.5% (active) |
| Cc1ccc(N=Nc2c(N)nn3c(-c4cc5ccccc5oc4=O)ccnc23)cc1 | 36.4% |
| CC(C)CSc1nc(NCCc2c[nH]c3ccccc23)c(C#N)c(-c2ccccc2)n1 | 60.7% |
| COc1ccc(/C=C2\C(=N)N=C(SCc3nc4ccccc4[nH]3)NC2=O)cc1 | 103% |
| C=C1CCC2C3(C)COC(c4ccccc4F)OC3CCC2(C)C1CC(O)C1=CCOC1=O (centres undefined) | 70.5% |
| CC12CC[C@@H]3[C@]4(C)COC(c5cn[nH]c5-c5ccc(Br)cc5)O[C@@H]4CC[C@@]3(C)[C@@H]1CC(C1=CCOC1=O)O2 (some centres undefined) | 27.2% |
| C/C(=C\CC/C=C(\C)CC/C=C(\C)CC[C@@H](O)C(C)(C)O)CC/C=C(\C)CC[C@@H](O)C(C)(C)O | -49.3% (active) |
| O=C(Nc1ccc(S(=O)(=O)N2CCCCC2)cc1)C(Cl)Cl | 120% |
| COc1cccc(NC(=O)c2ccc(NC(=O)CCl)s2)c1 | -28.2% (active) |
| COc1ccc(-c2ccc(/C=N/NC(=O)c3[nH]c4ccc(Br)cc4c3-c3ccccc3)o2)cc1 | 6.17% (active) |
| Cn1cc(-c2nnc(N)nc2-c2c[nH]c3ccc(F)cc23)c2cc(Br)cnc21 | 47.1% |
| COc1ccc(C(=O)/C=C/c2ccc(OCc3ccc(F)cc3)c(OC)c2)cc1OC | -5.63% (active) |
| Cc1cc2nc3c([nH]c2cc1C)c1ccc(=O)cc1n3CCN(C)C | 16.8% |
| CNS(=O)(=O)N1CCc2c(Br)c3c(c(OC)c2C1CCc1ccccc1)OCO3 (centres undefined) | -36.1% (active) |
| Cc1ccc(C(=O)Nc2cc(-c3ccccc3)cc(C(F)(F)F)c2)cc1C#Cc1cnc2cccnn12 | 38.1% |
| Cc1ccn2c(C(=O)c3ccccc3)cc(-c3cc(-c4ccc(N(C)C)cc4)c(C#N)c(N)n3)c2c1 | 95.1% |
| O=C(c1ccc(OCCN2CCOCC2)cc1)C1[C@H](c2ccc(Cl)cc2)[C@@H](c2ccccc2)NC12C(=O)Nc1ccc(Br)cc12 (some centres undefined) | -28.5% (active) |

| Compound | growth |
| --- | --- |
| CCOC(=O)C1=C(N)N(c2ccccc2)C2=C(C(=O)CC(C)(C)C2)C1c1ccc(Cl)cc1Cl (centres undefined) | 1.24% (active) |
| CC1CN(c2oc(-c3ccc([N+](=O)[O-])cc3)nc2C#N)CC(C)O1 (centres undefined) | 95% |
| COc1ccc(Nc2nnc(-c3c[nH]c4ccccc34)o2)cc1 | 29.8% |
| CCC(=O)c1c2c(c3ccc4c5ccccc5ccc4n13)C(=O)c1ccccc1C2=O | 90.1% |
| O=C(CSc1nc2c(c(=O)[nH]1)CCCC2)Nc1ccccc1C(=O)O | 95.1% |
| Cc1noc2c(Cc3ccc([N+](=O)[O-])cc3)nn(CC(=O)N/N=C/c3ccc(Cl)cc3)c(=O)c12 | 87.5% |
| Cc1ccc(/C=C/C(=O)c2ccc(NC(=O)CSc3nnc(-c4c[nH]c5ccccc45)n3-c3ccccc3)cc2)c(C)c1 | 79.6% |
| CN(C(=O)CN1C(=O)/C(=C/c2ccco2)SC1=S)C1CCS(=O)(=O)C1 (centres undefined) | 81.6% |
| O=C1Nc2cc(Cl)ccc2/C1=C/c1ccc(OCc2ccc(Br)cc2F)cc1 | 81.5% |
| COc1cc(CNC(=O)C[C@H](C)CCC=C(C)C)ccc1OCc1cn(-c2ccccc2F)nn1 | 91.5% |
| COc1ccc(-c2nnc3c(/C=C/c4ccc(Br)cc4)nc4ccccc4n23)cc1 | 3.92% (active) |
| OC1CCC(Cn2c(C(F)(F)F)cc3c(Cl)ncnc32)CC1 (centres undefined) | -37.5% (active) |
| Oc1ccc(/C=C2\CCCc3cc4ccc(O)cc4[o+]c32)c(O)c1 | 33.4% |
| O=C1NC(=NC23CC4CC(CC(C4)C2)C3)N/C1=C\c1ccc2ncoc2c1 | -8.15% (active) |
| O=C1/C(=C/C=C/c2ccco2)SC(=S)N1CC(=S)C1C=CS(=O)(=O)C1 (centres undefined) | 59.4% |
| Cc1nn(-c2ccccc2)c2ncn(CC(=O)N/N=C/c3c[nH]c4ccccc34)c(=O)c12 | 83.8% |
| CSc1ccc(OCc2nc3ccccc3n2-c2cccc(NS(C)(=O)=O)c2)cc1 | 115% and 105% |
| O=C(N/N=C/c1ccc(Br)o1)c1[nH]c2ccc(Br)cc2c1-c1ccccc1 | -48.7% (active) |
| COc1cc2c(c(OC)c1OC)C(=O)CC(c1cccc(NC(=O)c3cc(NC(=O)[C@H](CO)NC(=O)OC(C)(C)C)ccc3Cl)c1)O2 (some centres undefined) | 36.6% |
